# In PubChem BioAssay AID1531 (NMMLSC, 2009):
# “And” between values parts separate entries of the source, which are not always exact repeats. Equal entries are not always repeated. Out of some 290,000 compounds screened, about 3,300 (1.1%) were called active. Rule as the data show it: active = binding response below about 67% or above about 130%; inconclusive = no clear call, values can overlap the other calls; inactive = in between. Many of the other results were omitted from the sample, so actives are more common in it than they were.
# Target: Mitogen-activated protein kinase kinase kinase 2 (Homo sapiens) (UniProt Q9Y2U5)
# Assay: modulators of MEK5 binding to wildtype MEKK2, primary screen, biochemical, multiplex bead flow cytometry, Alexa488-MEK5 (AID 1531)
# Details: Alexa488-MEK5 binding to MEKK2 WT, at 10 µM, actives lie on both sides
row,Compound,binding response (% of control)
1,Cc1ccc(CNS(=O)(=O)c2ccc3c(c2)N(C)CCO3)cc1,94% (inactive)
2,O=C(Nc1cccc(-c2cscn2)c1)C1CCN(Cc2ccsc2)CC1,112% (inactive)
3,Cc1ccc(C)c(CN2CCC(CNC(=O)Nc3ccc(C)c(F)c3)CC2)c1,150% (active)
4,COC(=O)CN1C(=O)[C@H]2[C@@H](/C=C/c3ccccc3)N3C(=O)CN(CC4CC4)C(=O)[C@@]3(Cc3ccccc3)[C@H]2C1=O,104% (inactive)
5,CCN1CCN(CCNC(=O)c2ccc(/C=C3/Sc4ccccc4N(Cc4cccc(C)c4)C3=O)cc2)CC1,220% (active)
6,COc1ccc(CNC(=O)C2CCN(S(=O)(=O)c3ccc(SC)cc3)CC2)cc1,105% (inactive)
7,Cc1ccc(-n2ncc(C(=O)NC3CC3)c2C2CCN(C(=O)OC(C)(C)C)CC2)c(C)c1,96% (inactive)
8,Cc1ccc(C)c(OCc2cc(C(=O)N3CCN(c4cnccn4)CC3)no2)c1,93% (inactive)
9,COc1ccc(-c2noc(CNC(=O)C(C)Oc3ccccc3)n2)cc1 (stereo not given),98% (inactive)
10,CC(C)c1nc2cc(C(=O)NC(C)c3cnn(C)c3)ccc2o1 (stereo not given),104% (inactive)
11,Cc1cc2oc3ccc(NCCC4CCCN4C)cc3c(=O)c2cc1C (stereo not given),135% (inactive)
12,COC(C[C@@H]1O[C@@H]1C(=O)[C@@H](C)OCc1ccccc1)OC,97% (inactive)
13,COc1ccc(/C=N/N=C2/C(=O)Nc3ccccc32)cc1O,98% (inactive)
14,O=C(NCCO)C(=O)NCC(c1ccc2c(c1)OCO2)N1CCN(c2ccc(F)cc2)CC1 (stereo not given),99% (inactive)
15,C#CCOCCOCCOCCNc1nc(N2CCN(C(=O)[C@H](CCCCN)n3cc([C@@H](N)C(C)CC)nn3)CC2)nc(N2CCN(C(=O)[C@H](Cc3ccc(O)cc3)n3cc([C@@H](N)C(C)CC)nn3)CC2)n1 (stereo not given in full),211% (active)
16,CCOc1ccc(C(=O)NCCCN2CCCC2=O)cc1,112% (inactive)
17,Cc1ccc(C(=O)NCCN2CCOCC2)cc1C,99% (inactive)
18,NC(=O)c1oc2ccccc2c1NC(=O)CS(=O)(=O)c1ccccc1,106% (inactive)
19,CC(NS(=O)(=O)c1ccc(Br)cc1)C(=O)NCC1CCCO1 (stereo not given),100% (inactive)
20,CCOC(=O)c1ccc2[nH]c3c(c2c1)CCCC3NC=O (stereo not given),97% (inactive)
21,Cc1ccc2c(c1)N(CC(=O)N1CCC(C)CC1)C(=O)c1cccnc1O2,103% (inactive)
22,O=C(NCc1ccccc1Cl)C1CCN(c2ncnc3c2nc2n3CCCCC2)CC1,102% (inactive)
23,O=C(NC1CCCC1)C(c1c(F)cccc1Cl)N(C(=O)c1csnn1)C1CC1 (stereo not given),95% (inactive)
24,COc1ccc(CCNS(=O)(=O)c2cc3c(cc2C)NC(=O)CO3)cc1OC,98% (inactive)
25,CC(=O)Nc1ccc(C(=O)Nc2nc(-c3cc(C)n(Cc4ccccc4)c3C)cs2)cc1,107% (inactive)
26,O=C(Nc1ccccc1)c1ccc2c(c1)OCCCO2,105% (inactive)
27,Cc1ccc2c(c1)C1CN(C)CCC1N2C(=S)Nc1ccc(OC(F)F)cc1 (stereo not given),118% (inactive)
28,COc1ccccc1OCCNCC(O)COc1cccc2[nH]c3ccccc3c12 (stereo not given),166% (active) and 155% (active) and 213% (active)

row,Compound,binding response (% of control)
1,COc1cc(NC(=O)CCS(=O)(=O)c2ccc3c(c2)oc(=O)n3C)cc(OC)c1,100% (inactive)
2,Nc1nc(Nc2ccccc2)nc(NCCO)c1[N+](=O)[O-],98% (inactive)
3,CCCOc1ccc(Cc2c(O)nc(N)[nH]c2=O)cc1C,105% (inactive)
4,Cc1c(NC(=O)CSc2nnnn2-c2ccc(C(=O)O)cc2)c(=O)n(-c2ccccc2)n1C,-12% (active)
5,Cc1ccc(OCC(=O)OC(C)CN(C)Cc2ccccc2)cc1 (stereo not given),94% (inactive)
6,Cc1cc(-c2ccc(C)c(S(=O)(=O)NCCCN(Cc3ccccc3)C(C)C)c2)on1,108% (inactive)
7,COCCCNC(=O)[C@H]1N2C(=O)c3ccccc3C2SC1(C)C (stereo not given in full),103% (inactive)
8,CCOc1ccc(N(CC(=O)NCCOc2ccccc2OC)S(=O)(=O)c2ccccc2)cc1,104% (inactive)
9,Cc1onc(-c2ccccc2Cl)c1C(=O)OCC(=O)c1ccccc1,-2% [inhibitor] (active)
10,CC(=O)c1ccc(S(=O)(=O)N(C)CCCC(=O)N(C)Cc2ccccc2F)cc1,105% (inactive)
11,C[C@H]1CC[C@]2(O[C@@H](CCO)C[C@@H](O)[C@@H]2O)O1,97% (inactive)
12,Cc1c(C)c2c(OCC(=O)NCCCO)cc3c(c2oc1=O)CCC(C)(C)O3,99% (inactive)
13,COc1ccc(C(=O)N2CCCCC2C(=O)Nc2ccc(-n3nc(C)cc3C)cc2)o1 (stereo not given),107% (inactive)
14,CC(C)(C)n1nnnc1C(c1ccccc1F)N1CCN(C(=O)c2ccco2)CC1 (stereo not given),99% (inactive)
15,CCCC1=Nc2cc(C(=O)NCCN3CCCC3)ccc2Sc2ccccc21,142% (active)
16,O=C1Nc2ccc(Br)cc2/C1=N/N=C/C1=C(N2CCOCC2)C(=C\c2ccccc2)/CC1,40% [inhibitor] (active)
17,CCN1C(=O)N[C@@H](CCc2ccccc2)C(C(=O)OC)=C1C,94% (inactive)
18,CC(Oc1cccc(Cl)c1)C(=O)NC1CC(C)(C)NC(C)(C)C1 (stereo not given),107% (inactive)
19,O=C(O)C1CCN(c2ccc([N+](=O)[O-])cc2[N+](=O)[O-])CC1,46% [inhibitor] (active)
20,CN(Cc1ccccc1)C(=O)COc1ccccc1,106% (inactive)
21,COC(=O)c1c(NC(=O)CCCC(=O)O)sc2c1CCCCC2,98% (inactive)
22,C=CCN1C=C2C(=O)C(C)(OC(=O)CCc3ccccc3)C(=O)C=C2C=C1c1ccc(C#N)cc1 (stereo not given),142% (active)
23,COc1cc(/C=C2\SC(=S)N(Nc3ncc(C(F)(F)F)cc3Cl)C2=O)cc(OC)c1OC,61% [inhibitor] (active)
24,C=C1CCN([C@@H](Cc2ccccc2)C(=O)N2CCOCC2)S(=O)(=O)c2ccccc21,107% (inactive)
25,Cc1ccc(CSCC2Nc3ccc(C(=O)N4CCN(c5ccc(F)cc5)CC4)cc3NC2=O)cc1 (stereo not given),94% (inactive)
26,O=C(CN1C(=O)S/C(=C\c2ccccc2Cl)C1=O)NC1C=CS(=O)(=O)C1 (stereo not given),101% (inactive)
27,CC(C(=O)N1CCN(c2ccccc2F)CC1)c1ccc([N+](=O)[O-])cc1 (stereo not given),111% (inactive)
